Screen size: about 310,000 compounds; about 14,000 (4.5%) showed an effect of 50% or more. Effects have a minus sign here. The sample as a whole holds a higher share of strong results than the screen did.
What follows are compounds tested against human ether-à-go-go-related gene (hERG) potassium channel (human, UniProt Q12809) (assay: primary screen, population patch clamp on CHO cells stably expressing hERG; higher = less effect of the substance).
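Also: peak tail current of the secondary pulse compared with the same well before compound.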

Sequence of human ether-à-go-go-related gene (hERG) potassium channel (Q12809 whole entry, looked up): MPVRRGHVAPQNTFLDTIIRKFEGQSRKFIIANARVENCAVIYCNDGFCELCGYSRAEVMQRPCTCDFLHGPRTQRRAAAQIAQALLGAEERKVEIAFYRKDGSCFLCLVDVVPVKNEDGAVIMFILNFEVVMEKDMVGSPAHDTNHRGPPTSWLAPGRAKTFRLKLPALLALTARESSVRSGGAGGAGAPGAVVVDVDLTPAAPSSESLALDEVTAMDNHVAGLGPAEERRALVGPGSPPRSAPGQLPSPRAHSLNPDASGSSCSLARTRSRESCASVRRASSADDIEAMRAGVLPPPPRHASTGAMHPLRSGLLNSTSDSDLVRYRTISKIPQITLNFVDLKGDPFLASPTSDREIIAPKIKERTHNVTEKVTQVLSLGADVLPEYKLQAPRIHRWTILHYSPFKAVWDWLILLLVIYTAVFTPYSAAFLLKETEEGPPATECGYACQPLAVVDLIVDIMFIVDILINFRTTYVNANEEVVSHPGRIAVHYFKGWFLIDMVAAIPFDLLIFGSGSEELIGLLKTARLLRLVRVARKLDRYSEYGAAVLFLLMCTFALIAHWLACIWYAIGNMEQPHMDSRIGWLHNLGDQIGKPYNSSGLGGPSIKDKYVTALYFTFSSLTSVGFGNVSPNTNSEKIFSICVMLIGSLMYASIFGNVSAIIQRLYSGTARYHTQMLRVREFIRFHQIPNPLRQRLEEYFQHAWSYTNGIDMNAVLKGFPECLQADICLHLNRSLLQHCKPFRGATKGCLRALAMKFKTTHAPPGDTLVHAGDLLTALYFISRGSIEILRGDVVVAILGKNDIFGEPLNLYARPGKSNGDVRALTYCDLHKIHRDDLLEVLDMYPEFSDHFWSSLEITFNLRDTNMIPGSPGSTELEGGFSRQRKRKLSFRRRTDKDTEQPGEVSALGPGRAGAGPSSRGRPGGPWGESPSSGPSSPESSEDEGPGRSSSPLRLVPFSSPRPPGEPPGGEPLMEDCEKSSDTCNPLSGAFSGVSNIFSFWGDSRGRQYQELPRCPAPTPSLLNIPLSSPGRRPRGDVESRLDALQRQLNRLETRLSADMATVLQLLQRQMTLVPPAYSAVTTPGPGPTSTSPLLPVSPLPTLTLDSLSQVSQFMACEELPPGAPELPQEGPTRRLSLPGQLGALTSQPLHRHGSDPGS

Row | Structure (SMILES) | hERG current change (%, negative = inhibition) at 10uM
1 | C=CCn1c(=O)/c(=C/c2ccc(F)cc2)s/c1=C(\C#N)c1nnc2n1CCCCC2 | -59.9%
2 | CC(C)c1csc(CN2CCC(CO)(Cc3ccccc3)CC2)n1 | -9.39%
3 | O=C(CCn1c(=O)c2cccn2c2cccnc21)N1CCN(c2cccc(Cl)c2)CC1 | -58.8%
4 | COc1ccc(CNC(=O)CSc2nnc(C)c(=O)[nH]2)cc1 | 18.2%
5 | CC1CC(c2ccccc2)n2nc(NC(=O)c3ccco3)nc2N1 (centres unmarked) | 24.6%
6 | O=C(NCCN1CCOCC1)c1cc2ccccc2oc1=O | -1.87%
7 | O=C(NCCc1ccccc1F)/C(=C/c1cccnc1)NC(=O)c1ccccc1 | -52.2%
8 | Cc1csc(NC(=O)c2ccc(C)c([N+](=O)[O-])c2)n1 | -41.6%
9 | CCCCn1c2c(c(=O)n(C)c1=O)C(c1ccc(OC)cc1)N1CCCCCC1=N2 (centres unmarked) | -21.9%
10 | COc1ccc2c(c1)cc1n2CCN=C1NCCO.Cl | -10.2%
11 | Cc1ccc([N+](=O)[O-])cc1N=C(c1ccc([N+](=O)[O-])cc1)N1CCOCC1 | -20.8%
12 | CC1CCN(C(=O)C2CCCN(S(=O)(=O)c3cccc4nsnc34)C2)CC1 (centres unmarked) | -27.8%
13 | CN(C)CCOCCOc1ccc(Cl)c2ccccc12.O=C(O)C(=O)O | -44.5%
14 | CCc1ccc(-c2csc3ncn(CC(=O)NCc4ccco4)c(=O)c23)cc1 | -4.39%
15 | O/N=C1\CCCc2c1nc(-c1ccccc1F)n2O | 26.1%
16 | COC(=O)c1nn(-c2cccc(Cl)c2)ccc1=O | 6.98%
17 | CCOc1ccc2nc(NS(=O)(=O)c3cccs3)sc2c1 | 20.8%
18 | C=CCNC(=O)NC(=O)CN1C(=O)NC(c2ccccc2)(c2ccccc2)C1=O | -69.5%
19 | Cc1ccc(NC(=O)C2CCN(S(=O)(=O)c3c(C)noc3/C=C/N(C)C)CC2)cc1 | -5.19%
20 | CN(C)CCNC(=O)c1nn(C)c2c1CCc1ccccc1-2 | -12.4%
21 | CCN(CC)CCN(C(=O)c1ccc2ncsc2c1)c1nc2cc3c(cc2s1)OCO3.Cl | -61.8%
22 | C=CCn1c(SCC(=O)Nc2cc(C)ccc2C)nnc1-c1cnccn1 | -14.4%
23 | CCC(C)NC(=O)c1cn(CC)c2ccc(S(=O)(=O)N(C)C)cc2c1=O (centres unmarked) | 1.45%
24 | CC1CCN(S(=O)(=O)c2ccccc2)CC1 | -3.32%
25 | CN1CCN(c2ccc([N+](=O)[O-])c(Sc3nncn3C)c2)CC1 | -9.71%
26 | COc1ccc(N(C)C(=O)c2cc3c(s2)-c2ccccc2S(=O)(=O)C3)cc1 | -39.9%

— paper PMC4336329 (PLoS ONE, 2015)
